Data on nine targets can be found in the supplement of paper PMC10849652.

About 7,900 targets were measured; listed, in parts, are those with a hit and a random draw of the rest. About 0.6% of all pairs of compound and target were hits. Values without a mark were called inactive.

What all share (assay): log2 fold change, soluble protein after heating vs DMSO (PISA); higher = thermal stabilisation; K562 cells, 10 uM, 30 min; active = over 0.2 and 3.5 SD of the protein, either way, in both replicates (recomputed)
Compound in assay [1]: C1=CC=C(C=C1)[C@H](COC2=CC3=C(C=C2)NC(=O)N3)NC(=O)C4=CC=CN(C4=O)CC5=CC(=C(C=C5)F)F
In outline:
(§1)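 Values are thermal stability changes relative to control samples and are taken from duplicates. They are stated as log2 fold changes. Before quantification by TMTpro 16plex LC-MS/MS with equalised channel sums, K562 cells at 2×10^6 cells/mL were treated with 10 μM compound for 30 min, heated in aliquots for 3 min across 48°C-58°C, pooled, extracted in PBS with 0.5% NP-40 at 4°C, and centrifuged at 21,000xg for 90 min to give the soluble supernatant.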

Compound in assay [2]: CC1=C(SC2=C1C(=N[C@H](C3=NN=C(N32)C)CC(=O)N)C4=CC=C(C=C4)Cl)C
In outline: as §1

Compound in assay [3]: CC1=C2C(=CC=C1)N=C(N(C2=O)C3=CC=CC=C3C)CN4C=NC5=C(N=CN=C54)N
A digest of the protocol: as §1

Compound in assay [4]: Cc1sc2c(c1C)C(c1ccc(Cl)cc1)=N[C@@H](CC(=O)OC(C)(C)C)c1nnc(C)n1-2
In outline: as §1

Compound in assay [5]: c1ccc([C@@H]2C[C@H]2NC2CCNCC2)cc1
In outline: as §1

UniProt P12277, sequence (P12277 whole entry, looked up): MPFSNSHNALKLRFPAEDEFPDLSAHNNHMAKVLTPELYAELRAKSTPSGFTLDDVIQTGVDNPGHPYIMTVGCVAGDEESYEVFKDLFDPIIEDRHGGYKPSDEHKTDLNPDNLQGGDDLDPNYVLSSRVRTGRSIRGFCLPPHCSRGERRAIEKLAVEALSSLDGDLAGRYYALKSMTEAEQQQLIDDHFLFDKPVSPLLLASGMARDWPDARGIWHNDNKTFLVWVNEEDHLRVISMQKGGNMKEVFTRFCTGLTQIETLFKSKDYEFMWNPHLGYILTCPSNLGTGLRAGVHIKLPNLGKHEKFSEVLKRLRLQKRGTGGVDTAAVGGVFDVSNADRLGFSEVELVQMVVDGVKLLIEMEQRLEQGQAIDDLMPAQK
UniProt Q8N4Q1, sequence (Q8N4Q1 whole entry, looked up): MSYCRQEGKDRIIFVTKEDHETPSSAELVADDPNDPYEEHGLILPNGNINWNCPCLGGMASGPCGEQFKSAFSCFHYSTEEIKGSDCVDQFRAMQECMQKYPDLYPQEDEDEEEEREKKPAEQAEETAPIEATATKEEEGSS
UniProt Q9H444, sequence (Q9H444 whole entry, looked up): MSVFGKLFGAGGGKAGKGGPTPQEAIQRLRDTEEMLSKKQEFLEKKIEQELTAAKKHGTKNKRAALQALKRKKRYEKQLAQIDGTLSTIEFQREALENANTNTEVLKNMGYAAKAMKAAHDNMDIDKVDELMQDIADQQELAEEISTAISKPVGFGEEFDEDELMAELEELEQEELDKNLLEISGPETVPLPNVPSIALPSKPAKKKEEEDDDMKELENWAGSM
UniProt Q9BT78, sequence (Q9BT78 whole entry, looked up): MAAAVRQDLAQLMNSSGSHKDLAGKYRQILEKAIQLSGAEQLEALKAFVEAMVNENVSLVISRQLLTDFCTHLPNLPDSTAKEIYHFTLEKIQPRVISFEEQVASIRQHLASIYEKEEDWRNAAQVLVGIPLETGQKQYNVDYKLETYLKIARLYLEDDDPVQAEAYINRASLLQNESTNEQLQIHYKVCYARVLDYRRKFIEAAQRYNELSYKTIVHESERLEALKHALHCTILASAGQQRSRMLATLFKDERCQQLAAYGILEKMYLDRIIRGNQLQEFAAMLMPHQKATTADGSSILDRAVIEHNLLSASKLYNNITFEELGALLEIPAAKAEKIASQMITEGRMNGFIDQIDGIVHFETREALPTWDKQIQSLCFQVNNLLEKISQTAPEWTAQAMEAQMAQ
UniProt P48730, sequence (P48730 whole entry, looked up): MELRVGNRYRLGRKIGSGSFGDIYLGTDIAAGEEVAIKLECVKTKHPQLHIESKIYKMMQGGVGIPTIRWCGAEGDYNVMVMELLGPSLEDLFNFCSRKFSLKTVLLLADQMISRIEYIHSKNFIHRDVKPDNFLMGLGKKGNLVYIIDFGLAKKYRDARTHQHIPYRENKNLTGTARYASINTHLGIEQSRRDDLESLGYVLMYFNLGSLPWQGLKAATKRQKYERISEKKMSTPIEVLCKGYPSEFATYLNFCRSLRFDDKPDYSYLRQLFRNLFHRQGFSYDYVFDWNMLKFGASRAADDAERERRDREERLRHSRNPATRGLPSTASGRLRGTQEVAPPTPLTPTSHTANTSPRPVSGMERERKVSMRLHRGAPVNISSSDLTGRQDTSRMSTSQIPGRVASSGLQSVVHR
UniProt Q9UHN6, sequence (Q9UHN6 whole entry, looked up): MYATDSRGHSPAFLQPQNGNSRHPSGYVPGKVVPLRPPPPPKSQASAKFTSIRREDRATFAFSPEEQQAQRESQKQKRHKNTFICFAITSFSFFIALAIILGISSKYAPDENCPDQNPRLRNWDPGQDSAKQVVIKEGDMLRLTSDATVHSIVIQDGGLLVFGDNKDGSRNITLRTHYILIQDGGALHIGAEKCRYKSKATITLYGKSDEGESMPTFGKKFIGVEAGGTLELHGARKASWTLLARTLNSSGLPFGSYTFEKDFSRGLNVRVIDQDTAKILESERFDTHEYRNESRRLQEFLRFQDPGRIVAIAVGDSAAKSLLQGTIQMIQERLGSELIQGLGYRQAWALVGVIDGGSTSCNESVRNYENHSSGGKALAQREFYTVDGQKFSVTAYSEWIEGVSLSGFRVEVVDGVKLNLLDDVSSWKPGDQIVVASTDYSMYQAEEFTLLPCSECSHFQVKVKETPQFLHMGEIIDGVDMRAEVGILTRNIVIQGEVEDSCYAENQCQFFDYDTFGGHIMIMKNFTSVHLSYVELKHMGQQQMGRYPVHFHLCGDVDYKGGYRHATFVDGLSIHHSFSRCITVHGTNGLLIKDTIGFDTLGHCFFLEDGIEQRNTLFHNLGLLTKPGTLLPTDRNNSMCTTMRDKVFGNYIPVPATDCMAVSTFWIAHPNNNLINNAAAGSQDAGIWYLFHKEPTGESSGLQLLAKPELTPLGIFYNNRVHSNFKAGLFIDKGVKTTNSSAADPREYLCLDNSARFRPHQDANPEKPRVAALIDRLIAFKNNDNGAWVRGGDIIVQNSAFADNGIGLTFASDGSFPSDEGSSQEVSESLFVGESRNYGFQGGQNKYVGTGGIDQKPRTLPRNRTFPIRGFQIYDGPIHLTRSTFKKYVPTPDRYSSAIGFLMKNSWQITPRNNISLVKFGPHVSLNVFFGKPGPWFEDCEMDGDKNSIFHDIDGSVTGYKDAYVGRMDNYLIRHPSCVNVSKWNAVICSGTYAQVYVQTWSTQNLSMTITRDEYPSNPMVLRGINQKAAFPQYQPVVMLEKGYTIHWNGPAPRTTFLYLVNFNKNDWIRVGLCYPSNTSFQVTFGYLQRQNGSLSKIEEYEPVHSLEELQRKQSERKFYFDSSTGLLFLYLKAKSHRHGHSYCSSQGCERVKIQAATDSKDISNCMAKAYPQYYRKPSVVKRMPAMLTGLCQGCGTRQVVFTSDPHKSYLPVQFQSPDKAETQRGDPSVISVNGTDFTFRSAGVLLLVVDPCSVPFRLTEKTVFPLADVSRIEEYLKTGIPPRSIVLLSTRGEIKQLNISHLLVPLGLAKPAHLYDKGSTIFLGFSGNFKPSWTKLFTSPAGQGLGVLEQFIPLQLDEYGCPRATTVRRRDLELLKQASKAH
UniProt P51790, sequence (P51790 whole entry, looked up): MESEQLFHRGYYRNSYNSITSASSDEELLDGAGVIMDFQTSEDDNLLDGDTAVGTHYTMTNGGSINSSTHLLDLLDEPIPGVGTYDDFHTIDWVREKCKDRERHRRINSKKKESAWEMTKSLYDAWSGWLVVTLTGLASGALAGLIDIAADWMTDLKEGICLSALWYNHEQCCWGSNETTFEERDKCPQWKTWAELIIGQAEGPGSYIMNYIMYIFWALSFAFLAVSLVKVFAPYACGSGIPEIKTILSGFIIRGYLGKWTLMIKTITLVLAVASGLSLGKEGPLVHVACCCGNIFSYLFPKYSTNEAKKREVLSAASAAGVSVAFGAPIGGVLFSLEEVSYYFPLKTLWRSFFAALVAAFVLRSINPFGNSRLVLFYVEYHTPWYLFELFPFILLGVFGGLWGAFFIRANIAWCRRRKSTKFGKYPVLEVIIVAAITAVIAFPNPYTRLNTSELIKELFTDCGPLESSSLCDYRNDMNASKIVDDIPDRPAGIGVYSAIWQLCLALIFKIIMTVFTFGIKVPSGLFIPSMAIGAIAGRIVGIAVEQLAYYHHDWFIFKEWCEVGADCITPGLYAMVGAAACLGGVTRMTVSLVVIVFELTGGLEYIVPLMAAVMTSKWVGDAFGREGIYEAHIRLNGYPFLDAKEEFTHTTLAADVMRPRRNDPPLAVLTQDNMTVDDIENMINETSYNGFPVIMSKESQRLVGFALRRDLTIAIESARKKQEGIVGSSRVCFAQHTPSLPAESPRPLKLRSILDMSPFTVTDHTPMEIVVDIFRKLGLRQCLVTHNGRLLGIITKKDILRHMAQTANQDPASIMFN
UniProt Q00535, sequence (Q00535 whole entry, looked up): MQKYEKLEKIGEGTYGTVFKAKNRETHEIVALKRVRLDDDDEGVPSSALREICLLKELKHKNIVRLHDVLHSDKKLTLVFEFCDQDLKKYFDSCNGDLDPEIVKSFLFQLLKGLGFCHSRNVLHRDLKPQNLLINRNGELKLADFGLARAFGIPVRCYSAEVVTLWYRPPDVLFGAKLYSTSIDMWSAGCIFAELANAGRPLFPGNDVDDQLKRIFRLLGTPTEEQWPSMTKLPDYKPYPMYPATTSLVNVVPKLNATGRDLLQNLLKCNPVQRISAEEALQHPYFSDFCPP
UniProt Q8IUI8, sequence (Q8IUI8 whole entry, looked up): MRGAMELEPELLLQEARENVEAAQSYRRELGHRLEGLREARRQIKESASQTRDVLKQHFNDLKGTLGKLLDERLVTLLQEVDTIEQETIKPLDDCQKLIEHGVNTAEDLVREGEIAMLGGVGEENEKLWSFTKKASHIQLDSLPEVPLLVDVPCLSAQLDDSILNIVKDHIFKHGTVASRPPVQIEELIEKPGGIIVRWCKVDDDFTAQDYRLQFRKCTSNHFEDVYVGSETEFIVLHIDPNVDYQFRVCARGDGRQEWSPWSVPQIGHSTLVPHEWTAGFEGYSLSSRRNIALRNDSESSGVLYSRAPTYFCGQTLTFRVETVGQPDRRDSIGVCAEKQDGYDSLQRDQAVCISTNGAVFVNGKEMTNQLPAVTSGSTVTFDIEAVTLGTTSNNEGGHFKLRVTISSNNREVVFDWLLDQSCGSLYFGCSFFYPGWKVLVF

As to CRLF3 (UniProt Q8IUI8), the log2 fold change in assay [1] was -0.03; in assay [2] it was 0.045; in assay [3], 0.087; in assay [4], 0.088; in assay [5], -0.036.

On to CHCHD4 isoform 2 (UniProt Q8N4Q1), for which the log2 fold change in assay [1] was 0.08; in assay [2], 0.205; in assay [3], -0.006; in assay [4], -0.489 (active); in assay [5], -0.113.

Consider CKB (UniProt P12277), for which the log2 fold change in assay [1] was -0.1; in assay [2], 0.01; in assay [3] it was 0.038; in assay [4], -0.022; in assay [5], -0.118.

For the target CDK5 (UniProt Q00535), the log2 fold change was -0.015 in assay [1]; 0.087 in assay [2]; -0.003 in assay [3]; -0.023 in assay [4]; -0.005 in assay [5].

In the case of CSNK1D (UniProt P48730), the log2 fold change in assay [1] was -0.08; in assay [2], -0.067; in assay [3] it was -0.192; in assay [4], -0.011; in assay [5] it was -0.015.

As for CHMP4B (UniProt Q9H444), the log2 fold change in assay [1] is -0.015; in assay [2] it was -0.004; in assay [3], 0.031; in assay [4], 0.056; in assay [5], 0.054.

As for CLCN3 isoform 2 (UniProt P51790), the log2 fold change in assay [1] is 0.044; in assay [2] it was -0.006; in assay [3], -0.014; in assay [4], -0.021; in assay [5], 0.013.

CEMIP2 (UniProt Q9UHN6): the log2 fold change in assay [1] is -0.03; in assay [2], -0.017; in assay [3] it was 0.08; in assay [4], -0.04; in assay [5], 0.081.

Turning to COPS4 (UniProt Q9BT78), the log2 fold change in assay [1] was 0.04; in assay [2], 0.023; in assay [3], 0.016; in assay [4], -0.01; in assay [5], -0.011.
